For 15 molecules, growth results are on record in the supplement of paper PMC11172423.

The test system of test [1] is Falciformispora senegalensis CBS197.79. Briefly: growth relative to untreated control; higher = less inhibition, active = 20 or less. The method, boiled down:
(§1)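 Growth was expressed as metabolic activity relative to the untreated growth control, with both corrected using a blank of medium plus dye. Hyphal fragments of M. mycetomatis MM55 or F. senegalensis CBS197.79 were suspended to 68–72% transmission at 660 nm in colourless RPMI 1640 containing L-glutamine and MOPS. In 96-well plates they were exposed to compound at 100 or 25 µM for 7 days at 37 °C, and viability was read with MTS (2 h, 490 nm) or resazurin (600 nm).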

Test [2] deals with Madurella mycetomatis MM55. The description is as above. The method, boiled down: as §1

A number with no mark means an inactive call.

In the case of `COP(=S)(OC)Oc1nc(Cl)c(Cl)cc1Cl`, the growth in test [1] (25 µM) is 91.7%; in test [1] (100 µM), 93.4%; in test [2] (25 µM) it was 88.5%; in test [2] (100 µM), 106%.

As to `COC(C)(C)CCCC(C)C/C=C/C(C)=C/C(=O)OC(C)C` (stereo not given), the growth in test [1] (25 µM) was 89.3%; in test [1] (100 µM), 97.8%.

Regarding `CC[C@H]1CN2CCc3cc(OC)c(OC)cc3[C@@H]2C[C@@H]1C[C@H]1NCCc2cc(OC)c(OC)cc21`, the growth in test [1] (25 µM) is 100%; in test [1] (100 µM) it was 18.3% (active).

Turning to `CC[C@H](C)[C@H]1O[C@]2(C=C[C@@H]1C)C[C@@H]1C[C@@H](C/C=C(\C)[C@@H](O[C@H]3C[C@H](OC)[C@@H](O[C@H]4C[C@H](OC)[C@@H](O)[C@H](C)O4)[C@H](C)O3)[C@@H](C)/C=C/C=C3\CO[C@@H]4[C@H](O)C(C)=C[C@@H](C(=O)O1)[C@]34O)O2.CO[C@H]1C[C@H](O[C@H]2[C@H](C)O[C@@H](O[C@@H]3/C(C)=C/C[C@@H]4C[C@@H](C[C@]5(C=C[C@H](C)[C@@H](C(C)C)O5)O4)OC(=O)[C@@H]4C=C(C)[C@@H](O)[C@H]5OC/C(=C\C=C\[C@@H]3C)[C@]54O)C[C@@H]2OC)O[C@@H](C)[C@@H]1O`, the growth in test [1] (25 µM) was 92.5%; in test [1] (100 µM), 90%.

Consider `COC(=O)N(C(=O)N1CO[C@@]2(C(=O)OC)Cc3cc(Cl)ccc3C2=N1)c1ccc(OC(F)(F)F)cc1`, for which the growth in test [1] (25 µM) is 100%; in test [1] (100 µM), 96.3%; in test [2] (25 µM), 46.3%; in test [2] (100 µM), 115%.

For `FC(F)(F)c1cc(Cl)cc(Nc2nc3cnc(OC4CCC4)cc3n2[C@@H]2CCNC2)c1`, the growth is 99.8% in test [1] (25 µM), 108% in test [1] (100 µM), 79.6% in test [2] (25 µM) and 64% in test [2] (100 µM).

For the molecule `Clc1ccc(C(OCCN2CCCCC2)c2ccccc2)cc1` (stereo not given), the growth is 100% in test [1] (25 µM) and 13.2% (active) in test [1] (100 µM).

Take `CC(C)(C#N)NC(=O)c1cc(Cl)cc(Cl)c1NC(=O)c1cc(Cl)nn1-c1ncccc1Cl`: the growth is 94.4% in test [1] (25 µM) and 94.6% in test [1] (100 µM).

For the molecule `CCOP(=S)(OCC)Oc1cc(C)nc(C(C)C)n1`, the growth in test [1] (25 µM) is 97.9%; in test [1] (100 µM), 88.9%.

For the molecule `COc1ccc(C[C@H]2NC[C@H](O)[C@H]2OC(C)=O)cc1`, the growth is 5.78% (active) in test [1] (25 µM) and 14.4% (active) in test [1] (100 µM).

Regarding `O=[N+]([O-])/N=C1\NCCN1Cc1ccc(Cl)nc1`, the growth is 90.2% in test [1] (25 µM), 86.5% in test [1] (100 µM), 92.8% in test [2] (25 µM) and 98.3% in test [2] (100 µM).

With `CCN(Cc1ccc(Cl)nc1)/C(=C/[N+](=O)[O-])NC`, the figures for the growth in test [1] (25 µM) and in test [1] (100 µM) were 95.3% and 89.6%, respectively.

In the case of `CC1(Nc2ncc3nc(Nc4cc(Cl)cc(C(F)(F)F)c4)n(C4CCNC4)c3n2)CC1` (stereo not given), the results for the growth in test [1] (25 µM) and in test [1] (100 µM) were 83.5% and 52.1%, respectively.

Take `CNC(=O)Oc1cccc2c1OC(C)(C)O2`: the growth is 86.8% in test [1] (25 µM) and 96% in test [1] (100 µM).

On to `CN1C(=O)C(C(=O)Nc2ccc(Cl)c(Cl)c2)C(=O)N(C)C1=O`, for which the growth is 83.2% in test [1] (25 µM), 84.5% in test [1] (100 µM), 56% in test [2] (25 µM) and 10.4% (active) in test [2] (100 µM).
